PLK1 inh: human PLK1 kinase inhibitors, primary screen, biochemical, TR-FRET. Serine/threonine-protein kinase PLK1 (Homo sapiens), P53350. recombinant PLK1 kinase, TR-FRET peptide phosphorylation. inhibition, % at 10 µM. 0.53% of 97,000 active. AID 619, 2007;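 active = inhibition of 50% or more in the single-concentration screen; inactive = inhibition below 50%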
Plk1 PBD FP: Plk1 polo box domain binding inhibitors, primary screen, biochemical, fluorescence polarization. Serine/threonine-protein kinase PLK1 (Homo sapiens), P53350. Plk1 PBD phosphopeptide binding. inhibition, %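 (tested at about 20 µM)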. 0.13% of 97,000 active. AID 693, 2007; in the data active = inhibition above about 34%, passing the limit was not always enough
CYP2C19 inh: blockers of cytochrome P450 2C19 activity – biochemical, luminescence, ADME assay, primary screen. P33261. CYP2C19 Supersomes, luciferin-H EGE luminescence, 30 min. inhibition, % at 5 µM. 21% of 96,000 active. AID 778, 2007;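 active = CYP2C19 inhibition above a set limit at 5 µM in the primary screen, cut at about 50% in these data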
CYP2C19 act: human CYP2C19 activators, primary screen, biochemical, luminescence; Cytochrome P450 2C19 (Homo sapiens), P33261; recombinant CYP2C19, luciferin-H EGE luminescence; stronger effect = higher value; 0 = fully inhibited enzyme, 1 = untreated enzyme; activation factor at 5 µM; 96,000 tested, under 10 active; AID 1025, 2008;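 active = activation factor of at least 2 at 5 µM in the primary screen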
CYP2C9 inhib: blockers of cytochrome P450 2C9 activity – biochemical, luminescence, ADME assay, primary screen; CYP2C9 Supersomes, luciferin-H conversion; inhibition, % at 5 µM; 20% of 96,000 active; AID 777, 2007;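 active = blocking of liver enzyme CYP2C9 beyond about 50% at 5 µM, limit read from the data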
Target sequence (P11712 whole entry, looked up): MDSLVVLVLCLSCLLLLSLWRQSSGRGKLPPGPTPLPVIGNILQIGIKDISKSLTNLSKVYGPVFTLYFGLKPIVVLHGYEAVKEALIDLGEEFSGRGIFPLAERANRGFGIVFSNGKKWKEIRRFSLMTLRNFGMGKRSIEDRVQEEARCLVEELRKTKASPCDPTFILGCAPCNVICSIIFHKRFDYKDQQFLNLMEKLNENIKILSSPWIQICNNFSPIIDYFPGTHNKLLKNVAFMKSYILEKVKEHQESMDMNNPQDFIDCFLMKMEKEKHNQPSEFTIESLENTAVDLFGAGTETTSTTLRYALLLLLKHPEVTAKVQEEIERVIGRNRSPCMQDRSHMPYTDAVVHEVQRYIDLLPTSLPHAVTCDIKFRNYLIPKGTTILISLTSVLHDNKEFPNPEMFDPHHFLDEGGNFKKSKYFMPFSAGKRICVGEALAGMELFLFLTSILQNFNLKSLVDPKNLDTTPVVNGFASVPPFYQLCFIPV
CYP2C9 act: human CYP2C9 activators, primary screen, biochemical, luminescence; AID 1024, 2008; Cytochrome P450 2C9 (Homo sapiens), P11712; recombinant CYP2C9, luciferin-H conversion; stronger effect = higher value; factor 1 = untreated enzyme, 0 = blocked; 1.4% of 96,000 active; activation factor at 5 µM;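 active = activation factor of 2 or more for CYP2C9 at a 5 µM dose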
Of the large screens only hits and unclear results are named; the others gave an inactive call. The list is not random: actives were taken first. Their share in the collection is about 28%.

O=C(Nc1cnn(Cc2ccc(Cl)cc2)c1)c1ccc([N+](=O)[O-])cc1	none
CCCSc1nnc(CSc2nc3ccccc3s2)n1-c1ccccc1	CYP2C19 inh 55, CYP2C9 inhib 70
O=C(NCCCN1CCCC1=O)c1cncc(Br)c1	none
COc1ccc(-c2noc(CCC(=O)N3CCN(c4cccc(C(F)(F)F)c4)CC3)n2)cc1	CYP2C19 inh 70.3, CYP2C9 inhib 83.0
CS(=O)(=O)N(CC(=O)NCc1ccncc1)c1ccc(Cl)c(Cl)c1	CYP2C19 inh 100, CYP2C9 inhib 99
Cc1cc2n(c(=O)c1C#N)CCCN2c1ccccc1	none (no result: CYP2C19 inh, CYP2C19 act, CYP2C9 inhib, CYP2C9 act)
Cc1ccc(Nc2nc(Oc3ccc(OCc4ccccc4)nn3)nc(N3CCOCC3)n2)cc1	CYP2C19 inh 82, CYP2C9 inhib 77
COCCOC(=O)c1[nH]c2c(c1C)C(=O)CC(c1ccco1)C2 (configuration not stated)	CYP2C9 inhib 72.3 (no result: PLK1 inh, Plk1 PBD FP)
COc1ccc2nc(SCC(=O)N3CCCCCC3)c(C#N)cc2c1	none
COc1ccc(NC(=S)NCCSc2ccc(Cl)cc2)c(OC)c1	none
CCc1nnc(NC(=O)CSc2nnc(CNc3ccc(F)cc3)n2C2CCCCC2)s1	CYP2C19 inh 57, CYP2C9 inhib 68
COc1cccc(N2CCN(C3CC(=O)N(c4ccc(C)c(Cl)c4)C3=O)CC2)c1 (configuration not stated)	none (no result: PLK1 inh, Plk1 PBD FP)
Cc1cc2c(cc(C(=O)N3CCC(C(=O)N4CCCC4)CC3)n2Cc2c(F)cccc2Cl)o1	CYP2C19 inh 96, CYP2C9 inhib 78
COc1ccc(S(=O)(=O)N2CCC(C(=O)N3CCc4ccccc4C3)CC2)cc1Cl	CYP2C19 inh 92
O=C(C1CC=CCC1)N1CCN(C(=O)C2CC=CCC2)CC1 (configuration not stated)	none (no result: CYP2C19 inh, CYP2C19 act, CYP2C9 inhib, CYP2C9 act)
Cn1c2ccccc2c2c(C(=O)N3CCN(c4ccccn4)CC3)cn(C3CCCC3)c(=O)c21	CYP2C19 inh 69, CYP2C9 inhib 94
COc1ccc(CCC(=O)Nc2nc3c(s2)CN(C)CC3)cc1OC	none
C=CCn1c(SCC(=O)Nc2cccc(C(=O)OC)c2)nnc1C(C)NC(=O)c1cccs1 (configuration not stated)	CYP2C19 inh 70.6, CYP2C9 inhib 81.9
COc1ccc(CNC(=O)C(c2cccs2)N(Cc2ccco2)C(=O)Cc2cccs2)cc1 (configuration not stated)	none (no result: CYP2C19 inh, CYP2C19 act, CYP2C9 inhib, CYP2C9 act)
N#Cc1nc(-c2ccccc2Cl)oc1N1CCCCC1	CYP2C19 inh 86, CYP2C9 inhib 81
Cc1ccc(S(=O)(=O)C2(C(=O)N(C)C3CCCCC3)CC2)cc1	CYP2C19 inh 50
CCOc1ccc(N2C(=O)CC(n3ccc(C)n3)C2=O)cc1 (configuration not stated)	none (no result: CYP2C19 inh, CYP2C19 act, CYP2C9 inhib, CYP2C9 act)
Cc1ccc(N(C(=O)C2CCCO2)C2C=CS(=O)(=O)C2)cc1Cl (configuration not stated)	none (no result: PLK1 inh, Plk1 PBD FP)
CC(=O)Nc1ccc(S(=O)(=O)NNC(=O)c2cc3c4ccccc4n(C)c3s2)cc1	none
CCOC(=O)C1CCN(CCC(=O)Nc2ccccc2Cl)CC1	none (no result: CYP2C19 inh, CYP2C19 act, CYP2C9 inhib, CYP2C9 act)
O=C(C1Cc2ccccc2CN1S(=O)(=O)c1ccc(F)cc1)N1CCCCC1 (configuration not stated)	none
CC(C)(C)NC(=O)CN(C(=O)Cn1nnc(-c2ccc(Cl)cc2)n1)C1CCN(Cc2ccccc2)CC1	none (no result: CYP2C19 inh, CYP2C19 act, CYP2C9 inhib, CYP2C9 act)
CC1CCc2cc(F)ccc2N1C(=O)CSc1nnc(-c2cccs2)n1C (configuration not stated)	none
CCOc1ccccc1N(C(=O)c1snc(C(N)=O)c1N)C(C(=O)NCCC(C)C)c1ccco1 (configuration not stated)	CYP2C9 inhib 50
O=c1c2cc3c(cc2[nH]c(=S)n1CCN1CCOCC1)OCO3	none
O=C(Nc1cc(Cl)ccc1Cl)C1CC(=O)N(c2ccc(Br)cc2)C1 (configuration not stated)	none
CC1=C(C(=O)OCc2ccc3c(c2)OCO3)C(c2ccccc2OCc2ccccc2)NC(=O)N1 (configuration not stated)	CYP2C9 inhib 99
N#Cc1c(-c2ccco2)nc(SCC(=O)Nc2cccc(Cl)c2)[nH]c1=O	CYP2C19 inh 60, CYP2C9 inhib 99
COC(=O)c1c(C)[nH]c(C)c1-c1ccccc1	CYP2C19 inh 60
CCn1c(=N)c(C(=O)OC)cc2c(=O)n3ccccc3nc21	CYP2C19 inh 63 (no result: PLK1 inh, Plk1 PBD FP)
CCn1c(SCC(=O)O)nc2sc3c(c2c1=O)CCC3	none
CCOC(=O)c1c(-c2ccccc2)csc1NC(=O)c1nn(CC)cc1Br	none
Cc1ccc(S(=O)(=O)C2(C(=O)N3CCCCC3C)CC2)cc1 (configuration not stated)	CYP2C19 inh 72
CCOC(=O)N1CCN(C(=O)CN(c2cccc(C)c2)S(=O)(=O)c2ccccc2)CC1	CYP2C9 inhib 71.6
CCc1nc(OCCN(CC)CC)c2oc3ccccc3c2n1	none
CC(C)c1nc2n[nH]c(N)c2c2c1CCCC2	PLK1 inh 66
Cc1cc(N(C(=O)c2ccco2)C(C(=O)NC2CCCCC2)c2ccccc2)ccc1-n1cnnn1 (configuration not stated)	CYP2C19 inh 56, CYP2C9 inhib 92
CC1CC(C)(C)NC(C)c2ccccc21 (configuration not stated)	none
Cc1ccccc1C(=O)N/N=C/c1ccc(OCC(=O)N2CCCCC2)cc1	none
CCOc1cc(-n2cnnn2)c(OCC)cc1NC(=O)c1cc2ccc(N(CC)CC)cc2oc1=O	none (no result: CYP2C19 inh, CYP2C19 act, CYP2C9 inhib, CYP2C9 act)
C/C(=C\C(=O)c1ccc(Cl)cc1)Nc1ccc(Br)cc1	none (no result: CYP2C19 inh, CYP2C19 act, CYP2C9 inhib, CYP2C9 act)
CC(=O)c1cccc(NC(=O)N2CCCc3ccccc32)c1	none
O=C(Nc1ccc(Cl)cc1)N(Cc1cccnc1)Cc1ccco1	CYP2C19 inh 99.7, CYP2C9 inhib 89.5
Cc1cccc(Cn2ccc(-c3ccc(Cl)cc3)c(C#N)c2=O)c1	none
Brc1ccccc1-c1nnc(CSc2nnc3sc4ccccc4n23)o1	CYP2C19 inh 79 (no result: PLK1 inh, Plk1 PBD FP)
CCC(=O)N1CCCc2cc(S(=O)(=O)N3CCN(c4ncccn4)CC3)ccc21	CYP2C19 inh 98, CYP2C9 inhib 96
COC(=O)COc1ccc(S(=O)(=O)Nc2ccc3c(c2)OCCO3)cc1Cl	CYP2C19 inh 98.4, CYP2C9 inhib 92.4
Cc1ccc2c(c1)C(N1CCCC1=O)CC(c1ccco1)N2 (configuration not stated)	CYP2C19 inh 77.7
O=C(Nc1ccc2oc(-c3ccncc3)nc2c1)c1cccs1	CYP2C9 inhib 85.0
Nc1nc(Br)c2c(F)cccc2c1-c1ccc(F)cc1	none
O=S(=O)(c1ccc(F)c2ccccc12)N1CCCCC1	CYP2C9 act 4.7
CC1CCN(C(=O)CSc2nnc(CN3CCOCC3)n2-c2ccccc2)CC1	none
COCCCNC(=O)Nc1ccc(Br)cc1Cl	none
O=C(CSc1nnc(CN2CCOCC2)n1-c1ccc(Cl)cc1)N1CCc2ccccc21	none (no result: CYP2C19 inh, CYP2C19 act, CYP2C9 inhib, CYP2C9 act)
COC(=O)C1=C(CSc2nncn2C)NC(=O)NC1c1ccc(F)cc1 (configuration not stated)	none
CCOC(=O)CCc1c(C)nc(SCCN2CCCC2)c(C#N)c1C	none
Cc1ccccc1N1CCN(CCCN2C(=O)CC(=C(c3ccccc3)c3ccccc3)C2=O)CC1	CYP2C19 inh 73, CYP2C9 inhib 50
O=C(c1ccc(CS(=O)(=O)c2ccccc2)o1)N1CCN(c2ncccn2)CC1	CYP2C19 inh 54, CYP2C9 inhib 64
Cc1cc2nc(C)n3c4ccccc4nc3n2n1	none
CN1CCOCCOCCN(C)C1=O	none
S=C1NCCOCCOCCOCCNC(=S)NCCOCCOCCOCCN1	none (no result: CYP2C19 inh, CYP2C19 act, CYP2C9 inhib, CYP2C9 act)
CCc1nnc(NC(=O)CSc2nnc(-c3ccccc3OC)n2-c2ccc(C)cc2)s1	CYP2C19 inh 77, CYP2C9 inhib 72

Screening results (PubChem BioAssay)
